From ChEMBL document CHEMBL3433997, “St. Jude Leishmania screening dataset” (2016) come the findings set out here.

Structures are written as SMILES.

Format in all cases: functional
For test [1], the target named is Solute carrier family 2, facilitated glucose transporter member 1 (Homo sapiens) (UniProt P11166). Kind of test: ST_JUDE_LEISH: Cytotoxicity at 2uM final concentration against transgenic Leishmania Mexicana promastigotes LmGLUT1 that are glucose transport deficient and complemented with the human glucose transporter GLUT1. Activity is measured by DNA content using SYBR green in vitro.

The target in test [2] is Hexose transporter 1 (Plasmodium falciparum) (UniProt O97467). Kind of test: ST_JUDE_LEISH: Cytotoxicity at 2uM final concentration against transgenic Leishmania Mexicana promastigotes LmPfHT that are glucose transport deficient and complemented with the Plasmodium falciparum hexose transporter. Activity is measured by DNA content using SYBR green in vitro.
Test [3] has as its target Glucose transporter (Leishmania mexicana) (UniProt O61059). Briefly: ST_JUDE_LEISH: Cytotoxicity at 2uM final concentration against transgenic Leishmania Mexicana promastigotes LmGT2 that are glucose transport deficient and complemented with the L. Mexicana glucose transporter 2. Activity is measured by DNA content using SYBR green in vitro.

Sequence of Solute carrier family 2, facilitated glucose transporter member 1 (Homo sapiens) (P11166 whole entry): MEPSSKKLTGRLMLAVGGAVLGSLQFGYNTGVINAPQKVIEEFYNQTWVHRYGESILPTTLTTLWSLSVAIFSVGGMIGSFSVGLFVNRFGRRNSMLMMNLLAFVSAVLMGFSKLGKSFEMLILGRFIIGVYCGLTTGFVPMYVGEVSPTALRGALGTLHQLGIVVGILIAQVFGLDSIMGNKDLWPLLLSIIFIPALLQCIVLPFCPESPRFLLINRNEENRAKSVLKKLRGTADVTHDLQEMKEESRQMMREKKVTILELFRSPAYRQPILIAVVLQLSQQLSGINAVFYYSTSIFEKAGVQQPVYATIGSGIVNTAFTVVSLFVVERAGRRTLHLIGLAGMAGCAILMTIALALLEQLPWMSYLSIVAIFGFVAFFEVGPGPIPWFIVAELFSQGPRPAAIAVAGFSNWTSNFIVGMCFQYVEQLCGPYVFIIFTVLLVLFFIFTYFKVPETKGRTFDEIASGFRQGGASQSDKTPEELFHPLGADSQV

Usually inhibition stands for the relative decrease from the control value, in per cent. Take `CCCc1cc(=O)oc2cc(OC)c(C(=O)CC(C)C)c(OC)c12`: the values for the inhibition in test [1], in test [2] and in test [3] were 0.58%, 3.76% and 6.92%, respectively.
On the same counts, the results for `CN(CCCCNC(=O)/C=C/c1ccccc1)C1CC2(CCN(C(=O)OC(C)(C)C)CC2)c2ccccc21` (stereo not given) are 3.4%, 3.28% and 1.67%.
In the case of `O=C(Nc1nc(-c2ccccn2)cs1)c1ccccc1COc1ccccc1`, the inhibition is -2.49% in test [1], 1.21% in test [2] and -1.57% in test [3].
Take `COc1ccc(-c2cc(C(=O)N3CCc4ccccc43)c3ccccc3n2)cc1OC`: the inhibition is -0.76% in test [1], 1.24% in test [2] and -0.93% in test [3].
Regarding `CCCCCCn1c2c(c(=N)c3c1CCC3)CCCC2`, the inhibition in test [1] turned out to be 78.2%; in test [2], 77.5%; in test [3], 66.2%.
On the same counts, the results for `CCOC(=O)c1ccc(N2CCN(CCCNC(=O)/C(=C/C=C/c3cc4cc(Cl)c(Cl)cc4[nH]3)OC)CC2)cc1` are 2.48%, 3.47% and 0.57%.
On the same counts, the results for `CCN(CC)CCN(Cc1ccc(-c2ccc(C(F)(F)F)cc2)cc1)C(=O)Cn1c(CCc2ccc(F)c(F)c2F)nc(=O)c2ccc(F)cc21` are 3.42%, 0.08% and -0.03%.
On the same counts, the results for `N#Cc1ccc(C2CCN(CC[C@H](N)Cc3ccc(Cl)s3)CC2)cc1` are 22.8%, 10.7% and 15.8%.
Turning to `CCN(CC)CC(O)CNc1c2ccc([N+](=O)[O-])cc2nc2cc(OC)c(OC)cc12` (stereo not given), the inhibition in test [1] amounted to 69%; in test [2] it was 71.7%; in test [3], 42%.
As for `COc1ccccc1CCN1CCC(CN(C)Cc2ccc(O)c(Cl)c2)CC1`, the figures for the inhibition in test [1], in test [2] and in test [3] were 2.46%, 5.47% and 4.27%, respectively.
Taken in the same sequence, the figures for `Cc1c(S(=O)(=O)Nc2ccc3nccc(N4CCN[C@H](C)C4)c3c2)sc2ccc(Cl)cc12` were -0.53%, 0.48% and -2.96%.
Take `Cc1ccc(NC(=O)c2ccc3ncccc3c2)cc1OC1CCN(Cc2ccsc2)C1` (stereo not given): the inhibition worked out at 3.87% in test [1], 1.3% in test [2] and 0.48% in test [3].
Taken in the same sequence, the figures for `O=C(Nc1ccc(C(=O)OCC2CCCCC2)cc1)N[C@@H](Cc1ccc(O)cc1)C(=O)NC1CCN(Cc2ccc(O)cc2)C1` (stereo not given in full) were 3.7%, 2.04% and 3.42%.
Taken in the same sequence, the figures for `COc1cc2c(cc1OC)CN(c1cc(N)c3cc(OC)c(OC)cc3n1)CC2` were 1.34%, 0.25% and -1.39%.
`CCOc1c(CNCCCCCCNCc2ccc3ccccc3c2OCC)ccc2ccccc12`: the inhibition in test [1] amounted to 3.4%; in test [2] it was 4.82%; in test [3], 1.99%.
On the same counts, the results for `COc1cccc(Nc2nc(NCCO)c3ccccc3n2)c1` are 14.8%, 15% and 5.17%.
Taken in the same sequence, the figures for `COc1cc(NC(=O)c2nn(CCCN3CCC(N4CCCC4)CC3)cc2-c2ccc(Cl)c(Cl)c2)cc(OC)c1OC` were 1.76%, 2.09% and 1.96%.
Taken in the same sequence, the figures for `c1ccc2c(NCCCCCCCCCNc3ccnc4ccccc34)ccnc2c1` were -0.85%, 4.91% and 8.19%.
Turning to `CC(C)c1cc(Oc2c(I)cc(CCNCc3ccccc3)cc2I)ccc1O`, the inhibition in test [1] is 0.46%; in test [2] it was 1.39%; in test [3] it was 0.47%.
On the same counts, the results for `CCNc1cc(C(=O)N[C@@H](Cc2ccccc2)[C@H](O)CNC(C)CCCC(C)C)cc(N2CCCS2(=O)=O)c1` (stereo not given in full) are 2.83%, 1.89% and 2.08%.
On the same counts, the results for `CC1(C)NC(N)=NC(=N)N1OCCCc1cc(Cl)c(Cl)cc1Cl` are 3.14%, 2.31% and 2.77%.
Take `COc1cccc(Nc2nccc(-c3c(-c4cccc(NC(=O)c5c(F)cccc5F)c4)nn4ccccc34)n2)c1`: the figures for the inhibition in test [1], in test [2] and in test [3] were 5%, 13.3% and 5.92%, respectively.
For the molecule `CNCCNCc1cccc(-c2cccc(-c3nc4cc(C(F)(F)F)ccc4[nH]3)c2)c1`, the inhibition in test [1] came out at 2.15%; in test [2], 1.32%; in test [3], 0.13%.
Taken in the same sequence, the figures for `CC(C)NCc1ccc(-c2ccc(NC(=O)c3cccc(C#N)c3)cc2)cc1` were 1.38%, 1.38% and -1%.
As to `CSc1nc2nc(C)c(Cc3cccc(C(F)(F)F)c3)c(C)n2n1`, the inhibition in test [1] was 0.17%; in test [2], 0%; in test [3], -1.61%.
On the same counts, the results for `O=C(NC1CC1)c1cnc(N2CCC(c3ccccc3)CC2)c(Cl)c1` are 2.86%, 6.43% and 3.1%.
As for `O=C(Nc1ccccc1-c1ccccc1)C1CCCN1C(=O)Nc1ccc(Cl)cc1` (stereo not given), the inhibition in test [1] is -0.38%; in test [2], -0.89%; in test [3], -2.33%.
On the same counts, the results for `Cc1ccccc1CNc1ccc2nc(N)nc(N)c2c1` are 1.01%, 2.12% and -0.21%.
Taken in the same sequence, the figures for `N#Cc1ccc(N[C@@H](CC2CCCCC2)C(=O)NCc2cc(F)c(F)cc2F)c2ccccc12` were 13%, 14.1% and 12%.
Taken in the same sequence, the figures for `CCOc1ccc2ccccc2c1CNCCCCCCNCc1c(OCC)ccc2ccccc12` were 7.3%, 6.69% and 4.92%.
For the molecule `N=C(N)NC(=O)Nc1cc(Cl)c(Cl)c(Cl)c1`, the inhibition in test [1] amounted to 2.56%; in test [2] it was 4%; in test [3], 2.18%.
Taken in the same sequence, the figures for `N=c1c2c(n(Cc3cccc(Cl)c3)c3c1CCC3)CCCC2` were 40.7%, 49.2% and 20.4%.
As for `Cc1[nH]c(C)c(-c2ccc(-c3cccc(Cl)c3)nc2)c(=O)c1Cl`, the inhibition in test [1] is 0.79%; in test [2], 2.52%; in test [3], 1.48%.
Taken in the same sequence, the figures for `O=C(Nc1ccc(F)c(Cl)c1)NC1CCN(c2ccnc3cc(Cl)ccc23)C1` (stereo not given) were 6.4%, 6.38% and 8.81%.
On the same counts, the results for `CC(Cc1ccc(OCCN2CCN(c3cccc(Cl)c3)CC2)cc1)NCC(O)c1cccc(Cl)c1` (stereo not given) are 0.3%, 0% and 1.82%.
